697 NFkB inh = lowers PMA/ionomycin-induced NF-kB signal in 697 B cells; 697 B-cell NF-kB luciferase reporter, 16 h; AID 435022; inhibition, % at 4 µM; 330,000 compounds, 0.33% hits; in the data active = inhibition above about 35%
esBAF inh = inhibitors of esBAF chromatin remodeling in mouse ES cells; reporter increase, % at 12.5 µM; Bmi1-luciferase knock-in reporter, 24 h; 100% = twice the neutral-well signal; AID 602393; 350,000 compounds, 2% hits; in the data active = activation above about 40%;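 note: 0% = median of the plate's neutral control wells and 100% = double that signal; a rise in the Bmi1 reporter signal indicates esBAF inhibition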
SMARCA2 activ = SMARCA2 function activation, primary screen; MG213 cells, MMTV-luciferase reporter, dexamethasone, overnight; activation, % at 9.1 µM; 370,000 compounds, 1% hits; AID 652017; in the data active = activation above about 7.8%;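 note: 0% = vehicle wells and 100% = reference activator wells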
Gli-Sufu antag = blocks Gli-Sufu signaling in a luciferase reporter; inhibition, % at 5 µM; 340,000 compounds, 0.74% hits; Sufu-KO-LIGHT fibroblasts, Gli luciferase reporter luminescence;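 active = inhibition above about 55%, limit read from the data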;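 note: 0% = DMSO-treated cells and 100% = wells with medium but no cells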
Jurkat NFkB inh = lowers PMA/ionomycin-induced NF-kB signal in Jurkat cells; 330,000 compounds, 0.53% hits; inhibition, % at 4 µM; PMA/ionomycin-induced NF-kB luciferase reporter, luminescence; in the data active = inhibition above about 50%
* marks the source's active call; other numbers are inactive results; ? = inconclusive; . = no result shown. Only some compounds are listed: those with a hit (about 3.3% of all), similar ones and a draw of the others.

SMILES | 697 NFkB inh | esBAF inh | SMARCA2 activ | Gli-Sufu antag | Jurkat NFkB inh
COc1ccc(S(=O)(=O)Nc2cccc3c2O[C@H](CN(C)S(=O)(=O)c2cccs2)[C@@H](C)CN([C@@H](C)CO)C3=O)cc1 | . | 5 | . | . | .
C[C@H]1CN([C@@H](C)CO)C(=O)c2cc(NC(=O)Nc3ccc(C(F)(F)F)cc3)ccc2O[C@H]1CN(C)C(=O)NC1CCCCC1 | . | 0 | . | . | .
CO[C@H]1CN(C)C(=O)c2cc(NS(=O)(=O)c3ccc(C)cc3)ccc2OC[C@@H](C)N(Cc2nccs2)C[C@@H]1C | . | 8 | . | . | .
COc1ccc2oc(C(=O)OCC(=O)Nc3ccc(C)c(S(=O)(=O)N4CCOCC4)c3)c(C)c2c1 | . | 79* | 2 | . | .
CCc1sc(C(=O)Nc2ccc3c(c2)OCO3)cc1C | -76 | 51* | 1 | -69 | -91
O=C(Cc1ccccn1)NCC[C@H]1CC[C@H](NC(=O)CN2CCOCC2)[C@@H](CO)O1 | . | -3 | . | . | .
Cc1ccc(SCC(=O)NC(C)(C)C)cc1 | -19 | 56* | 4 | -38 | -43
O=C1CCC2CN3CCc4c([nH]c5ccccc45)C3CC2C1 (stereo not drawn) | . | -2 | -6 | . | .
O=C(/C=C/c1ccc(F)cc1)N1CCc2ccccc2C1 | -25 | 48* | 4 | -48 | -38
O=C(C[C@@H]1C[C@H]2c3cc(NC(=O)c4cccnc4)ccc3O[C@H]2[C@@H](CO)O1)NCc1cccnc1 | . | -6 | . | . | .
C[C@H]1CCCCO[C@H](CN(C)C(=O)NC2CCCCC2)[C@@H](C)CN([C@@H](C)CO)C(=O)c2cc(NC(=O)NC3CCCCC3)ccc2O1 | . | 3 | . | . | .
Cc1cc(CNC(=O)c2ccc3nc(Cc4ccccc4F)oc3c2)nn1C | -166 | 69* | 0 | -29 | -104
COc1cccc(C(=O)Nc2cccc(-c3ccc(N4CCOCC4)nn3)c2)c1 | -38 | 67* | 7 | -39 | -39
Cc1ccc(N/C(N)=N/c2nc(C)cc(C)n2)cc1 | 4 | . | 0 | 44 | 3
COc1ccc(/C=C/c2ccc3ccccc3[n+]2C)cc1OC | -25 | 55* | . | -23 | -26
CCC(C(=O)Nc1cnccn1)c1ccccc1 (stereo not drawn) | -37 | 2 | -1 | 2 | -10
O=[N+]([O-])c1ccc(N=Nc2c(O)[nH]c3ccc(F)cc23)cc1 | -83 | 73* | -1 | -47 | -97
O=C(Nc1ccccn1)c1ccc([N+](=O)[O-])o1 | 21 | . | . | -39 | 14
CC(=O)c1sc(NC(=O)c2ccccc2C)nc1C | -13 | 76* | -1 | -29 | -6
C=CC(=O)Nc1cccc(Nc2nc(N[C@H]3CC[C@H](N(C)C)CC3)nc3c2ncn3C(C)C)c1 | . | -78 | . | 76* | .
COc1ccc(-c2nc(CS(=O)(=O)CC(=O)Nc3ccc(Cl)cc3)c(C)o2)cc1 | 0 | 66* | -3 | -2 | -1
CO[C@H]1CN(C)C(=O)c2cc(NC(=O)Cc3ccccc3)ccc2OC[C@H](C)N(C(C)=O)C[C@H]1C | . | -4 | . | . | .
CC(C)NC(=O)N(C)C[C@@H]1OCCCC[C@@H](C)Oc2ccc(NS(=O)(=O)c3ccccc3)cc2C(=O)N([C@H](C)CO)C[C@H]1C | . | 8 | . | . | .
CCCSCCCNC(=O)c1ccc(NC(=O)C2=CSCCO2)cc1 | -2 | 55* | -1 | -9 | -8
CCn1cnc2cc(NC(=O)c3ccc(C)cc3)ccc21 | -103 | 21 | 7.9* | -75 | -71
SMILES | 697 NFkB inh | esBAF inh | SMARCA2 activ | Gli-Sufu antag | Jurkat NFkB inh
OC(c1ccc(Cl)cc1)c1ncc(-c2ccccc2F)[nH]1 (stereo not drawn) | . | 51* | 3 | . | .
CC(C)CCn1cnc2c(cnn2-c2ccc(F)cc2)c1=O | -21 | 46* | -4 | -10 | -32
COc1cc2ccccc2cc1C(=O)Nc1cccnc1 | -107 | 48* | 2 | -50 | -87
C[C@@H]1CN([C@H](C)CO)C(=O)c2cc(N(C)C)ccc2O[C@@H](C)CCCCO[C@H]1CN(C)C(=O)Cc1ccccc1 | . | 17 | . | . | .
CCOC(=O)c1c(C)[nH]c(C(=O)OCC(=O)NCc2ccco2)c1C | . | 49* | -3 | . | .
CCN(CC)C(=O)c1nc(-c2cccc3ccccc23)no1 | . | 70* | 8 | . | .
Cc1ccc(CNc2cccnc2)cc1 | -85 | 58* | 0 | -26 | -21
COc1ccc2oc(C(=O)NC3CCCCC3)c(C)c2c1 | -126 | ? | 3 | -78 | -102
Oc1ccc(CN2CCc3ccccc3C2)c2cccnc12 | -3 | -48 | -3 | 84* | 37
CO[C@H]1CN(C)C(=O)c2cc(NS(C)(=O)=O)ccc2OC[C@H](C)N(Cc2ccccn2)C[C@@H]1C | . | 0 | . | . | .
COc1ccc(NC(=O)CSc2nccn2Cc2ccco2)cc1 | -122 | 36 | 4 | -56 | -95
CCC(=O)N[C@H]1CC[C@H](CC(=O)NCc2ccccc2OC)O[C@@H]1CO | . | -4 | . | . | .
C[C@H](CO)N1C[C@H](C)[C@@H](CN(C)C(=O)C2CCC2)Oc2cc(-c3ccc(C(=O)N(C)C)cc3)ccc2S1(=O)=O | . | 5 | . | . | .
CN(C)C(=O)C[C@H]1C[C@@H]2c3cc(NC(=O)c4ccc5c(c4)OCO5)ccc3O[C@@H]2[C@@H](CO)O1 | . | 2 | . | . | .
Cc1ccn2cc(-c3cccc(S(=O)(=O)N4CCCC4)c3)nc2c1 | -13 | 47* | 4 | -12 | -11
O=C(CN1CCCCC1)Nc1ccc(Br)cc1[N+](=O)[O-] | 2 | 49* | 1 | -16 | -13
Cc1ccc(C(=O)Nc2ncc(Cc3ccc(F)cc3)s2)o1 | 6 | -1 | 7.9* | -24 | -26
Oc1oc(-c2ccccc2)nc1C=NCc1ccccc1 | -62 | 56* | 4 | -38 | -32
CCOc1ccc2nc(SCc3ccccc3C#N)sc2c1 | -76 | 61* | 7 | -91 | -116
COc1cccc(OCCSc2nc(N)cc(N)n2)c1 | -105 | 55* | . | -42 | -42
COc1ccc(NC(=O)CCOc2ccccc2)cc1 | -51 | 49* | 7 | -33 | -59
CC(C)(O)C#Cc1ccc(C(=O)Nc2ccc3c(c2)OCO3)s1 | -56 | 63* | 3 | -30 | -125
CC(C)c1ccc(NC(=O)c2cc(Br)ccc2Br)cc1 | -27 | 72* | 3 | -14 | -14
COC(=O)c1ccccc1NC(=S)NC(=O)COc1ccccc1Cl | 5 | -5 | -1 | -16 | 7
COCC#Cc1ccc2c(c1)O[C@H](CN(C)S(=O)(=O)c1ccc(F)cc1)[C@@H](C)CN([C@@H](C)CO)S2(=O)=O | . | -2 | . | . | .
CSc1ccc(/C=C/C(=O)c2c(O)cc(C)oc2=O)cc1 | -59 | 54* | 4 | -26 | -33
O=C1c2ccccc2NC(c2ccc(-c3ccc(F)cc3)o2)N1O (stereo not drawn) | -110 | 41* | 6 | -47 | -91
CO[C@H](CN(C)S(=O)(=O)c1ccc(Cl)cc1)[C@H](C)CN([C@H](C)CO)S(=O)(=O)c1cccc(Cl)c1 | . | 5 | . | . | .
COc1ccc(CC(=O)N2CCC(c3ccccc3)C2)cc1 (stereo not drawn) | 5 | . | 3 | -3 | -12
C[C@@H]1CN([C@@H](C)CO)C(=O)c2cccc(NC(=O)c3cnccn3)c2O[C@@H]1CN(C)Cc1ccc(C(F)(F)F)cc1 | . | -2 | . | . | .

Source: PubChem BioAssay
